GDH-TPI counter-1: GDH-TPI coupled enzyme inhibition counter-screen; 1.2% of 360,000 active; inhibition, % at 4.8 µM; GDH-TPI coupled enzyme counterscreen, NADH absorbance; in the data active = inhibition above about 30%;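 note: 0% = DMSO wells and 100% = wells lacking the enzyme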
UGM FP inh: Mtb UDP-galactopyranose mutase inhibition. purified UGM, fluorescence polarization probe displacement. 0.06% of 320,000 active. P9WIQ1. inhibition, % at 10 µM; in the data active = inhibition above about 10%, passing the limit was not always enough
Target sequence (P9WIQ1 whole entry, looked up): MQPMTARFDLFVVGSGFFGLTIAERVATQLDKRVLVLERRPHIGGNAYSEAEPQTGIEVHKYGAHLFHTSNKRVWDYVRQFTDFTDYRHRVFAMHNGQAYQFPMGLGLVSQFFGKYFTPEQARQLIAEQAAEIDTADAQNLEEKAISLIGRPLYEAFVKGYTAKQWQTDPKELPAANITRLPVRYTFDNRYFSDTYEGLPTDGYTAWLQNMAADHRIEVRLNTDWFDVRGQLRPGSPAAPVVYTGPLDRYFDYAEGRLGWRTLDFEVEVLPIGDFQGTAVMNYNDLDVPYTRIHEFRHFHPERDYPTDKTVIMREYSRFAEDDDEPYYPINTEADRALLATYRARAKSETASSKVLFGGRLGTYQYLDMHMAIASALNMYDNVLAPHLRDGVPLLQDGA
FBA Mtb inh: inhibitors of M. tuberculosis fructose-bisphosphate aldolase; 2.3% of 360,000 active; inhibition, % at 1 µM; AID 588726; purified M. tuberculosis FBA, fluorescence read-out; P9WQA3;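 note: 0% = vehicle and 100% = reference inhibitor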
Rv3671c protease: Rv3671c (M. tuberculosis) protease inhibition; 0.048% of 320,000 active; inhibition, % at 5.96 µM; P9WHR9; AID 2606; in the data active = inhibition above about 38%;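 note: extracellular domain of Rv3671c used as enzyme; 0% = enzyme with DMSO and 100% = no enzyme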
Mtb FBA inh conf: confirmation of M. tuberculosis fructose-bisphosphate aldolase inhibitors | shares compounds with FBA Mtb inh | purified M. tuberculosis FBA, fluorescence read-out | inhibition, % at 1 µM | 78% of 5,600 active | AID 651616;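 note: 0% = vehicle wells and 100% = reference inhibitor wells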
GDH-TPI counter-2: counter-screen for M. tuberculosis FBA inhibitors: GDH-TPI coupled enzyme inhibition. inhibition, % at 1 µM. shares compounds with FBA Mtb inh. GDH-TPI coupled enzyme counterscreen, fluorescence. 81% of 5,600 active; in the data active = inhibition above about 10%
Starred values were filed as active, the others as inactive; · = not tested or not shown; + = active, no number. Most compounds without a hit are left out; they make up all but 3.5% or so of the library. Cut-off read from the data, not from the text of the source, unless noted: active = inhibition above about 27%; inactive = the rest.

SMILES	GDH-TPI counter-1	UGM FP inh	FBA Mtb inh	Rv3671c protease	Mtb FBA inh conf	GDH-TPI counter-2
Cc1oc2c(c(C)cc3oc(=O)c(CC(=O)N[C@H](C(=O)O)C(C)C)c(C)c32)c1C	4	3	21	·	·	·
Cc1cccc2c1-c1sc(C(=O)N3CCc4ccccc4C3)cc1CO2	-1	0	41*	-39	59*	41*
Nc1ccccc1C(=O)Nc1nccs1	7	-2	55*	-3	128*	84*
COC(=O)C1=C(C)NC(=O)NC1c1ccccc1Cl (stereo unspecified)	1	-2	0	2	·	·
CCOC(=O)c1ccc(N2C(=O)CC(N3CCC(O)(c4ccc(Br)cc4)CC3)C2=O)cc1 (stereo unspecified)	8	0	0	-1	·	·
O=C(COC(=O)c1ccccc1NCCO)Nc1cc(C(F)(F)F)ccc1N1CCOCC1	4	-8	70*	-2	3	-5
CN(C)CC1CC/C(=C\c2ccc(O)cc2)C1=O (stereo unspecified)	12	·	-8	·	·	·
COc1ccc(CNC(=O)CCc2ccc(S(=O)(=O)N3CCCCCC3)cc2)cc1OC	3	·	-1	·	·	·
COC(=O)CSc1nnc([C@H](Cc2ccccc2)NC(=O)OC(C)(C)C)o1	0	1	44*	0	67*	64*
Nc1ccn([C@@H]2O[C@H](CNC(=O)[C@@H](Cc3cn(COCc4ccccc4)cn3)NC=O)[C@@H](O)[C@H]2O)c(=O)n1	-3	·	-1	·	·	·
COCCN1C[C@@H](CO)O[C@@H](n2cnc3c(NCCN(C)C)ncnc32)C1	4	·	0	·	·	·
O=c1oc(-c2ccccc2)cc2ccccc12	11	·	44*	·	71*	47*
CSc1ccc(/C=C/C(=O)OCC(=O)N2CCN(S(=O)(=O)c3ccc(C)cc3C)CC2)cc1	16	0	6	-4	·	·
CCc1cc(=O)oc2cc(C)cc(OCC(=O)NCC3CCC(C(=O)O)CC3)c12 (stereo unspecified)	0	1	19	3	·	·
CN(C)CCNC(=O)c1cc2c(s1)-c1ccc(Cl)cc1SC2	6	-3	34*	·	106*	90*
CN1c2ccccc2Oc2nnc(Cl)cc21	7	0	28*	5	51*	38*
CCCn1nc(C(=O)OCC(=O)Nc2ccc(C)cc2)c2ccccc2c1=O	3	5	-1	6	·	·
O=C(CSc1ncccc1-c1nc2ccccc2[nH]1)NCc1ccco1	2	-1	21	0	·	·
CCc1cc(=S)n2c([nH]c3ccccc32)c1C#N	-1	0	9	8	·	·
Cc1oc(C(=O)O)cc1COc1ccc2c3c(c(=O)oc2c1)CCC3	27	0	38*	1	55*	44*
CC12CCC(=O)N1c1c(sc3nc(N4CCOCC4)c4c(c13)CCCC4)C(=O)N2 (stereo unspecified)	27	0	63*	9	122*	113*
O=C(COc1ccc2c3c(c(=O)oc2c1)CCCC3)NC(Cc1ccc(Cl)cc1)C(=O)O (stereo unspecified)	15	0	67*	-4	124*	100*
COc1ccc(-c2cc(C(=O)NCCN3CCOCC3)c3cc(C(C)C)ccc3n2)cc1	13	0	42*	-10	160*	153*
CC(=O)Nc1ccc(S(=O)(=O)c2c(N)n(CCN3CCOCC3)c3nc4ccccc4nc23)cc1	26	-2	60*	4	170*	129*
CC(C)CCNC(=O)NC(=O)CSc1ncccn1	-5	0	2	9	·	·
SMILES	GDH-TPI counter-1	UGM FP inh	FBA Mtb inh	Rv3671c protease	Mtb FBA inh conf	GDH-TPI counter-2
CCOC(=O)C1CCN(S(=O)(=O)c2ccc3c4c(cccc24)C(=O)N3)CC1	4	-1	41*	0	+	+
Cc1ccc(-n2nc(C)c3c2NC2=C(C(=O)CC(C)(C)C2)C3c2ccccc2OCC(=O)O)cc1 (stereo unspecified)	4	1	37*	2	194*	129*
Nc1c(C(=O)NCCN2CCOCC2)c2nc3ccccc3nc2n1CCc1ccccc1	9	0	94*	2	46*	34*
CCOCCCNC(=S)NCCNc1nc2c(C)cccc2cc1C#N	13	-3	57*	0	33*	29*
CCOC(=O)c1c(S(=O)(=O)NCC(=O)Nc2ccc(OC)cc2)c(C)n(C)c1C	-6	-5	14	1	·	·
COc1ccc2oc(-c3ccccc3)c(C(=O)N(C)C)c2c1	10	1	34*	0	120*	113*
COc1ccc(N2CC(C(=O)N3CCN(c4ccccc4)CC3)CC2=O)cc1 (stereo unspecified)	-9	-2	1	1	·	·

Source: PubChem BioAssay
